Drawing on the supplement of paper PMC10681739, this text covers ETS1 binding intensity and RUNX1 binding intensity for 25 sequences.

Test [1] addresses T1, ETS1 (UniProt P14921).
T1 sequence: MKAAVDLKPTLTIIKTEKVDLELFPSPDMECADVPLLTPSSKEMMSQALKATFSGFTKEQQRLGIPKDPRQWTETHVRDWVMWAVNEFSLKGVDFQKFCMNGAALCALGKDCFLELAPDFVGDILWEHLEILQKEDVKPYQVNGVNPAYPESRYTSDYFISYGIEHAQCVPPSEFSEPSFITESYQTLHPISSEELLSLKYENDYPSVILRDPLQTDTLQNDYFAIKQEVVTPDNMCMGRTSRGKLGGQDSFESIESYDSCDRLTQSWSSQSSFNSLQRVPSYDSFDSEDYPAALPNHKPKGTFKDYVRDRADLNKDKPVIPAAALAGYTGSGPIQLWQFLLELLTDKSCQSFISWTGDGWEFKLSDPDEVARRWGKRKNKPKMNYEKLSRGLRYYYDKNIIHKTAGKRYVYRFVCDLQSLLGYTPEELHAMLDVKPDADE
Description: ETS1 binding intensity (PBM fluorescence), ETS1 alone (arbitrary fluorescence units); higher = stronger binding. To be noted: ETS1 concentration 1 nM; RUNX1 concentration 0 nM.

Test [2] has as its target RUNX1 (UniProt Q01196). Description: RUNX1 binding intensity (PBM fluorescence), RUNX1 alone (arbitrary fluorescence units); higher = stronger binding. To be noted: RUNX1 concentration 2 nM; ETS1 concentration 0 nM. The protocol: (§1)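 Cooperative gcPBM on 36-bp genomic probes with neighbouring ETS1 and RUNX1 sites. Recombinant human RUNX1 (2 nM) was incubated alone or with ETS1 (25 nM) and detected with anti-RUNX1 antibody plus Alexa488 secondary. Values are medians over 4 replicate spots; the RUNX1+ETS1 data were normalised to the RUNX1-only data. The probes sit in constant array flanks that are not printed.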

Test [3] addresses T1, ETS1. Description: ETS1 binding intensity (PBM fluorescence) in presence of RUNX1, normalised to ETS1-only experiment (arbitrary fluorescence units); higher = stronger binding. Conditions: ETS1 concentration 1 nM; RUNX1 concentration 25 nM.
The target of test [4] is RUNX1 (UniProt Q01196). Description: RUNX1 binding intensity (PBM fluorescence) in presence of ETS1, normalised to RUNX1-only experiment (arbitrary fluorescence units); higher = stronger binding. Conditions: RUNX1 concentration 2 nM; ETS1 concentration 25 nM. The protocol:
as §1
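For RUNX1 binding intensity (PBM fluorescence) in presence of ETS1, normalised to RUNX1-only experiment in this document: Full-length recombinant human ETS1 or RUNX1 bound to double-stranded 36-bp genomic probes on microarrays, detected by protein-specific primary antibody and Alexa488 secondary, spot fluorescence as median of four replicate spots.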
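For RUNX1 binding intensity (PBM fluorescence), RUNX1 alone in this document: Full-length recombinant human RUNX1 bound to double-stranded 36-bp genomic probes on a high-density microarray, scored as Alexa488 fluorescence per spot via anti-RUNX1 antibody, median of four replicate spots.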

RUNX1, sequence (Q01196 whole entry): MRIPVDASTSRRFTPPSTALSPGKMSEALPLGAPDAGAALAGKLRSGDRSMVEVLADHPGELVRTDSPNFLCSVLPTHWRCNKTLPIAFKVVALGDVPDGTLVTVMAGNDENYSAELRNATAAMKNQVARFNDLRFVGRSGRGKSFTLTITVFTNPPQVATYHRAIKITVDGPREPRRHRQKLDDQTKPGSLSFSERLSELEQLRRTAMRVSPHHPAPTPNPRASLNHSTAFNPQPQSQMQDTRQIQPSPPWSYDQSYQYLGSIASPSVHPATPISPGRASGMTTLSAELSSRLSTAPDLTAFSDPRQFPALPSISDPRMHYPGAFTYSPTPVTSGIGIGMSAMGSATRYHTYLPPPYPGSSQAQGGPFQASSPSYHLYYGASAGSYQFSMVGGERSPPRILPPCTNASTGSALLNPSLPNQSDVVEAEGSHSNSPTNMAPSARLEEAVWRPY

In the case of AGCCGTTTCCGGCGCTCTACCCCGCCGCAGGCCGAG, the ETS1 binding intensity came to 833 with ETS1 [1] and 979 with ETS1 [3]. Moreover, the RUNX1 binding intensity stood at 859 with RUNX1 [2] and 2300 in the test with RUNX1 [4].
For TTGTCTGCATCCTGTGCTGTGTGGTAGCTCTGGGTT, the results for the ETS1 binding intensity with ETS1 [1] and in the test with ETS1 [3] were 510 and 541, respectively. Besides, the RUNX1 binding intensity in the test with RUNX1 [2] came out at 702; with RUNX1 [4], 1490.
Consider CCTCCCGACCGGAAGCCCCGCCACAGAGCGGGTTGT, for which the results for the ETS1 binding intensity in the test with ETS1 [1] and with ETS1 [3] were 6240 and 8570, respectively. Also, the figures for the RUNX1 binding intensity with RUNX1 [2] and with RUNX1 [4] were 848 and 2420, respectively.
Consider AGGAGCCGGAAGTCCCGCCCACGCACCCCCCGCAGG, for which the ETS1 binding intensity in the test with ETS1 [1] came to 5260; with ETS1 [3], 8270. Moreover, the results for the RUNX1 binding intensity with RUNX1 [2] and in the test with RUNX1 [4] were 857 and 1770, respectively.
For AGTGGAGTAGGAACCGGAAAACCACAATAAGTCCCA, the ETS1 binding intensity in the test with ETS1 [1] worked out at 2170; in the test with ETS1 [3], 12400. Besides, the RUNX1 binding intensity with RUNX1 [2] was determined as 1470; with RUNX1 [4] it was 3630.
ACGACGTCCCGGAAGTGCTGCGGCAATGTTGCTCTT: the results for the ETS1 binding intensity with ETS1 [1] and with ETS1 [3] were 5570 and 6620, respectively. Besides, the results for the RUNX1 binding intensity in the test with RUNX1 [2] and in the test with RUNX1 [4] were 759 and 1470, respectively.
For the sequence GGCTTTCCGTTCAAGGATCTTTTTGCGGTCTTTGTC, the ETS1 binding intensity came to 445 in the test with ETS1 [1] and 777 with ETS1 [3]. The RUNX1 binding intensity in the test with RUNX1 [2] is 1610; with RUNX1 [4] it was 3270.
For GACAGGAAGTGACCTCAATTTCCCCGGCCACAGAAA, the ETS1 binding intensity with ETS1 [1] is 2650; with ETS1 [3], 4280. Moreover, the values for the RUNX1 binding intensity in the test with RUNX1 [2] and with RUNX1 [4] were 809 and 1770, respectively.
Take ACAGGCTGTCTGCTTCCGTCAGCGGTTATTCCCTTG: the ETS1 binding intensity was 523 with ETS1 [1] and 602 with ETS1 [3]. Besides, the RUNX1 binding intensity came out at 882 with RUNX1 [2] and 1340 with RUNX1 [4].
With TGCTCAAATGCAGGATGTGGTCTGAGAGTTTCTCCT, the values for the ETS1 binding intensity with ETS1 [1] and with ETS1 [3] were 1910 and 6550, respectively. Also, the figures for the RUNX1 binding intensity with RUNX1 [2] and with RUNX1 [4] were 693 and 1680, respectively.
Consider TGCCTTCTACTCCGGAACTCAGACCGCTGCCTTCTA, for which the ETS1 binding intensity is 759 in the test with ETS1 [1] and 979 with ETS1 [3]. In addition, the figures for the RUNX1 binding intensity in the test with RUNX1 [2] and with RUNX1 [4] were 1090 and 946, respectively.
CTGTCATCTTCCTGACAGCACGCCCACAAAGGACCA: the ETS1 binding intensity in the test with ETS1 [1] worked out at 482; in the test with ETS1 [3], 377. Moreover, the RUNX1 binding intensity with RUNX1 [2] came to 843; with RUNX1 [4], 916.
On to GGTGGCAACATCCTGGGGAGGGGAACCCACAGGGGA, for which the ETS1 binding intensity with ETS1 [1] was 364; in the test with ETS1 [3] it was 452. Moreover, the RUNX1 binding intensity with RUNX1 [2] worked out at 835; with RUNX1 [4], 1100.
Take CCATCCAGGAAGCTTATGGTGCGACCGCAGTGTGCC: the ETS1 binding intensity with ETS1 [1] was 508; with ETS1 [3], 1880. Further, the RUNX1 binding intensity with RUNX1 [2] was 908; with RUNX1 [4] it was 1160.
In the case of AACCTAGAAAAGGAAGCTGCGGTTTTTCAGGGTATG, the ETS1 binding intensity with ETS1 [1] was determined as 697; with ETS1 [3], 6430. The RUNX1 binding intensity in the test with RUNX1 [2] is 8830; with RUNX1 [4], 12300.
For CTTTAAGGAGGCGGAAAAGTTAACCGCGATGGGCAG, in that order: 533, 1430, 996 and 1050.
As for GGTCCGGATGTATAAAGCGCGGCCCCCTGCGGGGAG, the ETS1 binding intensity was determined as 910 with ETS1 [1] and 1020 in the test with ETS1 [3]. In addition, the RUNX1 binding intensity with RUNX1 [2] was found to be 732; in the test with RUNX1 [4] it was 997.
For GCCCCCGGCTGGGCAGGATGTGGTGGCAGCTGCAGG, in that order: 4040, 5380, 743 and 1320.
Turning to GTATCACTTCCTGTTTTCCTCTGTGGCTTACTGCTG, the ETS1 binding intensity turned out to be 3310 in the test with ETS1 [1] and 3330 in the test with ETS1 [3]. In addition, the RUNX1 binding intensity with RUNX1 [2] turned out to be 1300; with RUNX1 [4] it was 3210.
In the case of TCCTCCCACGGGAAGTGCCGTAGGACCGCAGCCCGA, the ETS1 binding intensity with ETS1 [1] was found to be 870; in the test with ETS1 [3] it was 1170. Further, the results for the RUNX1 binding intensity in the test with RUNX1 [2] and with RUNX1 [4] were 812 and 1020, respectively.
As for AAATGTGGCCGGATGCTCTGTGGGCGGGCGGCAGCT, the ETS1 binding intensity with ETS1 [1] came out at 2890; with ETS1 [3], 3770. Moreover, the RUNX1 binding intensity with RUNX1 [2] worked out at 700; in the test with RUNX1 [4], 1300.
As to TGGGTACTTCCTGTGACAAATCGAGTTGACCACATG, the ETS1 binding intensity amounted to 1190 in the test with ETS1 [1] and 2230 with ETS1 [3]. Moreover, the RUNX1 binding intensity with RUNX1 [2] came out at 678; with RUNX1 [4], 1720.
As for TACGGGAACTTCCTTTTCTTGTGGTGTGGCCGGGTC, the ETS1 binding intensity was determined as 571 with ETS1 [1] and 853 with ETS1 [3]. The RUNX1 binding intensity with RUNX1 [2] worked out at 873; in the test with RUNX1 [4], 2050.
Take CTGCCCACCGGAAACGATGGCGCGAGGCCGCAGAGC: the ETS1 binding intensity was 6160 with ETS1 [1] and 7790 with ETS1 [3]. Moreover, the RUNX1 binding intensity is 728 in the test with RUNX1 [2] and 1660 with RUNX1 [4].
On to GGAGCAAGGATGACAGGATGTGGCTTAGGGGGAGGC, for which the values for the ETS1 binding intensity with ETS1 [1] and with ETS1 [3] were 5020 and 7820, respectively. Also, the RUNX1 binding intensity in the test with RUNX1 [2] worked out at 708; in the test with RUNX1 [4] it was 1000.
